“And” between values parts separate entries of the source, which are not always exact repeats. Equal entries are not always repeated. The panel holds about 83,000 compounds, 20% with a hit somewhere; the sample as a whole holds those more often.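 Compound tested at a single concentration for 48 hours in 96-well plates; a percent growth value below 10 was scored as active.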 The source made the active and inactive calls.

The subject of the assay is HL-60(TB) leukemia. The assay is described as follows: NCI-60 one-dose screen, 48 h (100 = growth as untreated, 0 = no growth, -100 = all killed). The note with it: 10 µM unless noted.
In the case of `CS(=O)(=O)Nc1ccc(Nc2c3ccccc3nc3cc([N+](=O)[O-])ccc23)cc1`, the growth is -8.01% (active). The result for `Cc1ccccc1N=C(c1ccccc1)C1C(=O)c2ccccc2C1=O` reads 78.5% (inactive); that for `O=C(c1c(F)ccc(NS(=O)(=O)N2CC[C@@H](F)C2)c1F)c1c[nH]c2ncc(-c3cnc(C4CC4)nc3)cc12`, 35.6% (inactive). With `Cc1cccc2c1NC(=O)C2(c1ccc(O)cc1)c1ccc(O)cc1` the figure was 83% (inactive).

On to `Fc1ccc2c(c1)c(-c1nc(-c3c[nH]c4ncccc34)cs1)cn2CCCN1CCCCC1`, for which the growth was 24.2% (inactive).

For the molecule `Cc1ccc(-c2noc(CC(=O)c3ccc([N+](=O)[O-])cc3)n2)cc1`, the growth was 65.2% (inactive). With `C=CCn1c(SCC(=O)Nc2ccc(C(=O)/C=C/c3ccc(Cl)cc3)cc2)nnc1-c1cc(-c2ccc(S(N)(=O)=O)cc2)nc2ccccc12` the figure was 75.7% (inactive). The result for `COc1ccc(C(=O)N2NC(=O)/C(=C/c3ccc(F)cc3)N=C2c2ccccc2)cc1` reads 3.84% (active); that for `CCC(O)c1ccc(Br)cc1NC(=O)c1cccc(Cl)c1` (centres undefined), -6.38% (active); that for `CCOC(=O)c1csc(N)n1`, 95.1% (inactive) and 98.1% (inactive). With `CCCc1ccnc(NS(=O)(=O)c2ccc(N)cc2)n1` the figure was 24.7% (inactive). With `CCNc1nnnn1CC`, the growth was 111% (inactive). The result for `C[n+]1c(/C=C/c2c[nH]c3ccccc23)ccc2ccccc21` reads 73.9% (inactive); that for `CCCCCCCCCCCCCCCCCCOc1ccccc1N`, 2.15% (active). `NC(=S)c1csc(CCNC(=O)c2ccccc2)n1`: the growth was 89% (inactive). The result for `O=C(N/N=C/c1ccccc1)C(Oc1ccccc1)c1ccccc1` (centres undefined) reads 109% (inactive). Turning to `Nc1ccc2c(O)cc(S(=O)(=O)O)cc2c1`, the growth was 89.8% (inactive) and 67% (inactive). The result for `COc1ccccc1/C=N\N=C(N/N=C/c1ccccc1OC)N/N=C/c1ccccc1OC` reads 31.3% (inactive) and 41.7% (inactive).

As to `C#CCOc1ccc2ncnc(Nc3ccc(NC(=O)CCl)cc3)c2c1`, the growth was -57.5% (active). In the case of `NC(N)=Nc1nc2ccccc2o1`, the growth is 124% (inactive).

For `C#Cc1c2c(c(OC)c3c1OCO3)[C@H]([C@H]1OC(=O)c3c1ccc(OC)c3OC)N(C)CC2`, the growth was 72.5% (inactive). For `O=C1/C=C/[C@@H](O)[C@@H]2C[C@@H](O)C[C@H]2/C=C/CCCCO1`, the growth was -22.8% (active). With `Cc1c(N)ccc(-c2ccc(N)c(C)c2S(=O)(=O)O)c1S(=O)(=O)O` the figure was 94.7% (inactive). As to `O=C(Nc1cccc(-n2ccc3c(NC(=O)c4ccccc4)nccc32)c1)c1ccc(Cl)c(C(F)(F)F)c1`, the growth is -32.3% (active) and 56.6% (inactive). For `O=C(CN1CCN(c2cc3c(cc2F)c(=O)c(C(=O)O)cn3C2CC2)CC1)Nc1nc(-c2ccccc2)cs1`, the growth is 82.1% (inactive). The result for `CCN(CC)CCCOc1ccc2c(c1)O/C(=C\c1cccc(OC)c1)C2=O` reads 97.4% (inactive); that for `O=C(CN1CCCCC1)Nc1nc(-c2cc3ccccc3oc2=O)cs1`, 93.8% (inactive). For `CC(=O)O[C@H]1CC[C@]2(C)C3=C(C(=O)C[C@H]2C1(C)C)[C@]1(C)CC[C@H]([C@H](C)CCC(=O)O)[C@@]1(C)CC3=O`, the growth was 108% (inactive). The result for `CC(c1ccccc1)n1ccnc1CO` (centres undefined) reads 101% (inactive); that for `O=C1NC(=O)N(Cc2ccccc2)CC1Br` (centres undefined), 56.4% (inactive). Take `O=C1Nc2ccc(F)cc2/C1=C\c1c(-c2ccccc2)nc2ccccn12`: the growth was 56.4% (inactive). For the molecule `Oc1c(Cl)cc(Cl)c2ccc(Cn3cc(-c4cc(C(F)(F)F)cc(C(F)(F)F)c4)nn3)nc12`, the growth was -13.7% (active). Take `CN(C)CCNc1nc2ccccc2c2c(=O)c3ccccc3sc12`: the growth is 9.19% (active). The result for `COc1ccc(/C=C/c2nc(-c3n[nH]c(=O)n3-c3ccccc3)c3ccccc3n2)cc1` reads 97.1% (inactive). For the molecule `CC1(C)CC(=O)c2cc3c(N)c(C(=O)Nc4ccc(Cl)cc4)sc3nc2C1`, the growth is 107% (inactive). The result for `Nc1nc(Cl)c2ncn(Cc3cc4c(cc3I)OCO4)c2n1` reads 52.3% (inactive); that for `COc1cc2oc(-c3cccc(NC(=O)c4ccccc4)c3)cc(=O)c2c(OC)c1OC`, 60.5% (inactive).

As for `Cc1ccc(S(=O)(=O)OCCN(CCOS(=O)(=O)c2ccc(C)cc2)c2c[nH]c(=O)[nH]c2=O)cc1`, the growth was 99.2% (inactive). The result for `CCOC(=O)CNC(=O)CCCCSc1ncnc2nc[nH]c12` reads 91.1% (inactive).
